The values that follow come from PubChem BioAssay.

Assay [1] relates to PRMT1 (protein arginine N-methyltransferase 1). Briefly: PRMT1 binders on small-molecule microarrays, primary screen, biochemical, small-molecule microarray, 635 nm fluorescence (AID 1088).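 Note: binding of Prmt1 protein to compounds spotted on small-molecule microarray slides.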 Particulars: small-molecule microarray binding, higher = more signal.
Assay [2] is described as follows: yeast growth modulation, basal conditions, primary screen, YJM789 clinical isolate, OD600, 24 h (AID 1089).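 Note: growth of clinical yeast isolate S. cerevisiae YJM 789 seeded 1000 cells per well; test concentration not given here.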 Particulars: S. cerevisiae YJM789 growth, higher = more signal, called active from +8 up or from −8 down.
The nature of assay [3]: fission yeast growth modulation, primary screen, strain 972, OD600, 24 h, no modulator (AID 1090).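 Note: basal condition with compound alone and no growth modifier present; test concentration not given here.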 The settings on record: S. pombe 972 growth, higher = more signal, called active from +8 up or from −8 down.
Assay [4] can be described thus: S. cerevisiae growth modulation with rapamycin, primary screen, strain BY4716, OD600, 96 h (AID 1091). Note: test concentration not given here. Particulars: higher = more signal, called active from +8 up or from −8 down.
Assay [5] deals with Torsin-1A-interacting protein 2 (Homo sapiens) (UniProt Q8NFQ8). Briefly: LULL1 binders on small-molecule microarray, primary screen, cell lysate, human LULL1 lysate, 635/667 nm fluorescence (AID 1092).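 Note: probe is lysate of COS7 cells overexpressing human LULL1; score merges per-feature 667 nm fluorescence with signal-to-noise.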 The settings on record: hLULL1 lysate binding, 635 nm fluorescence, higher = more signal.
Assay [6] in a line: E. coli growth modulation, two-sided OD650, primary screen, E. coli filamentation project, strain DRC41, 24 h (AID 1093).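 Note: MC1000 strain lacking acrAB efflux and sulA so SOS filamentation is blocked; test concentration not given here.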 Particulars: OD650, 24 h, higher = more signal, called active from +8 up or from −8 down.
A short description of assay [7]: small-molecule microarray binders of probe aLefty2, primary screen, biochemical, biotinylated probe, 635/667 nm fluorescence (AID 1094).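 Note: score merges spot fluorescence near 667 nm with spot signal-to-noise ratio.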 Particulars: higher = more signal.
Assay [8] has as its system Noggin (protein binding on small-molecule microarray). Briefly: Noggin binders on small-molecule microarray, primary screen, biochemical, 635/667 nm fluorescence (AID 1095).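 Note: score merges 667 nm feature fluorescence with signal to noise over triplicate slides.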 Particulars: 635 nm fluorescence, higher = more signal.
In assay [9] the target is Neurogenic locus notch homolog protein 3 (Homo sapiens) (UniProt Q9UM47). Briefly: NOTCH3 binders on small-molecule microarray, primary screen, biochemical, 635/667 nm fluorescence (AID 1096). Particulars: NOTCH3 binding, 635 nm fluorescence, higher = more signal.
A short description of assay [10]: small-molecule microarray binders of probe aEGFR, primary screen, biochemical, biotinylated probe, 635/667 nm fluorescence (AID 1097).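 Note: probe is a biotinylated anti-EGFR antibody binding compounds printed on slides; score combines fluorescence near 667 nm and signal to noise of each spot.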 Particulars: higher = more signal.
Assay [11] has as its system Plasmodium falciparum Sir2 (PF13_0152, Sir2A). Briefly: pfSir2 binders on small-molecule microarrays, primary screen, biochemical, small-molecule microarray, 635 nm fluorescence (AID 1098).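 Note: score merges spot fluorescence intensity with its signal-to-noise ratio.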 The settings on record: small-molecule microarray binding, fluorescence 635 nm; higher = more signal.
A short description of assay [12]: small-molecule microarray binders of probe aDKK1, primary screen, biochemical, biotinylated probe, 635/667 nm fluorescence (AID 1099).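 Note: score merges 667nm spot fluorescence with signal to noise across triplicate slides; reference of the scale not given here.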 Particulars: higher = more signal.
The nature of assay [13]: small-molecule microarray binders of probe aCHRDL2, primary screen, biochemical, biotinylated probe, 635/667 nm fluorescence (AID 1100). The settings on record: higher = more signal.
Assay [14] in a line: splicing luciferase reporter signal modulators, primary screen, spliceosome inhibition project, cell-based, HEK293, splice +/- reporter (AID 1101).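 Note: HEK293 cells carrying a splicing-competent luciferase reporter gene; test concentration not given here.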 Particulars: luminescence, 24 h, higher = more signal, called active from +8 up or from −8 down. Background: In a reporter assay the amount or activity of a reporter protein is the signal.
For assay [15], the target named is Fibroblast growth factor 10 (Homo sapiens) (UniProt O15520). Briefly: FGF10 binders on small-molecule microarrays, primary screen, biochemical, small-molecule microarray, 635 nm fluorescence (AID 1102). The settings on record: FGF10 binding, fluorescence 635 nm, higher = more signal.
The subject of assay [16] is glycogen synthase kinase-3 (GSK3A per assay name; protocol says GSK3B). Briefly: GSK3 binders on small-molecule microarrays, primary screen, biochemical, small-molecule microarray, 635 nm fluorescence, GSK3A (AID 1103). Note: the record names both GSK3A and GSK3B. The settings on record: small-molecule microarray binding, fluorescence 635 nm; higher = more signal.
For assay [17], the target named is Epidermal growth factor receptor (Homo sapiens) (UniProt P00533). Briefly: EGFR binders on small-molecule microarrays, primary screen, biochemical, small-molecule microarray, 635 nm fluorescence (AID 1104).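 Note: score merges 667 nm emission intensity with spot signal to noise over triplicate slides.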 Particulars: EGFR binding, higher = more signal.
Assay [18] concerns the target Follistatin-related protein 3 (Homo sapiens) (UniProt O95633). Briefly: FSTL3 binders on small-molecule microarrays, primary screen, biochemical, small-molecule microarray, 635 nm fluorescence (AID 1105).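 Note: score merges emission near 667 nm and signal to noise per printed spot across three slides.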 The settings on record: FSTL3 binding, higher = more signal.
In assay [19] the target is Dickkopf-related protein 1 (Homo sapiens) (UniProt O94907). Briefly: DKK1 binders on small-molecule microarrays, primary screen, biochemical, small-molecule microarray, 635 nm fluorescence scan (AID 1106).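 Note: score merges emission near 667 nm with signal to noise over three replicate slides.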 The settings on record: DKK1 binding, higher = more signal.
In assay [20] the test system is Inhibin beta A chain (activin A). Briefly: INHBA (activin A) binders on microarrays, primary screen, biochemical, small-molecule microarray, 635 nm fluorescence scan (AID 1107).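 Note: mouse activin A protein probed at 4.33 µg/mL on printed slides; score merges bound-protein fluorescence near 667 nm with spot signal-to-noise.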 The settings on record: small-molecule microarray binding, higher = more signal.

Molecules are shown by their SMILES. Calls of active or inactive are those of the source.

Dickkopf-related protein 1 (Homo sapiens), sequence (O94907 whole entry, looked up): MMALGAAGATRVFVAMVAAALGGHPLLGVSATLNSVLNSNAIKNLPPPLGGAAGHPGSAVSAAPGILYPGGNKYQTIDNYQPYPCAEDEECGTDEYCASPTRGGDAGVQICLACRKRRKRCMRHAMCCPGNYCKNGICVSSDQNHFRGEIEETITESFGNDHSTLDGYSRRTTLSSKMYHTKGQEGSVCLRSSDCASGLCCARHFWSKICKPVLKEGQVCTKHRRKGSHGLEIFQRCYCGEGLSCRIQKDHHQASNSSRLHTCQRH
Torsin-1A-interacting protein 2 (Homo sapiens), sequence (Q8NFQ8 whole entry, looked up): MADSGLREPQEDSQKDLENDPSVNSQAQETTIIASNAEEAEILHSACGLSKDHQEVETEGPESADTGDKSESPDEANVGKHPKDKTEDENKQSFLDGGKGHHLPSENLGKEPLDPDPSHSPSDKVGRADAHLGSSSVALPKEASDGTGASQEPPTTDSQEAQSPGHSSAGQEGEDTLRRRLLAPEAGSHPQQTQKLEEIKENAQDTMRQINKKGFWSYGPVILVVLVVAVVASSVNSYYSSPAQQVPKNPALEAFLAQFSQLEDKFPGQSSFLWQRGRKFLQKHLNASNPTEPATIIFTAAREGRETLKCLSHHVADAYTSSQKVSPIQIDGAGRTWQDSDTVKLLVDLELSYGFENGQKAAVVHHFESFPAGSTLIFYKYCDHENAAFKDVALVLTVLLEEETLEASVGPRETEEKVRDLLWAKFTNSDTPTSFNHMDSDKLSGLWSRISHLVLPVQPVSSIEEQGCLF
Neurogenic locus notch homolog protein 3 (Homo sapiens), sequence (Q9UM47 whole entry, looked up): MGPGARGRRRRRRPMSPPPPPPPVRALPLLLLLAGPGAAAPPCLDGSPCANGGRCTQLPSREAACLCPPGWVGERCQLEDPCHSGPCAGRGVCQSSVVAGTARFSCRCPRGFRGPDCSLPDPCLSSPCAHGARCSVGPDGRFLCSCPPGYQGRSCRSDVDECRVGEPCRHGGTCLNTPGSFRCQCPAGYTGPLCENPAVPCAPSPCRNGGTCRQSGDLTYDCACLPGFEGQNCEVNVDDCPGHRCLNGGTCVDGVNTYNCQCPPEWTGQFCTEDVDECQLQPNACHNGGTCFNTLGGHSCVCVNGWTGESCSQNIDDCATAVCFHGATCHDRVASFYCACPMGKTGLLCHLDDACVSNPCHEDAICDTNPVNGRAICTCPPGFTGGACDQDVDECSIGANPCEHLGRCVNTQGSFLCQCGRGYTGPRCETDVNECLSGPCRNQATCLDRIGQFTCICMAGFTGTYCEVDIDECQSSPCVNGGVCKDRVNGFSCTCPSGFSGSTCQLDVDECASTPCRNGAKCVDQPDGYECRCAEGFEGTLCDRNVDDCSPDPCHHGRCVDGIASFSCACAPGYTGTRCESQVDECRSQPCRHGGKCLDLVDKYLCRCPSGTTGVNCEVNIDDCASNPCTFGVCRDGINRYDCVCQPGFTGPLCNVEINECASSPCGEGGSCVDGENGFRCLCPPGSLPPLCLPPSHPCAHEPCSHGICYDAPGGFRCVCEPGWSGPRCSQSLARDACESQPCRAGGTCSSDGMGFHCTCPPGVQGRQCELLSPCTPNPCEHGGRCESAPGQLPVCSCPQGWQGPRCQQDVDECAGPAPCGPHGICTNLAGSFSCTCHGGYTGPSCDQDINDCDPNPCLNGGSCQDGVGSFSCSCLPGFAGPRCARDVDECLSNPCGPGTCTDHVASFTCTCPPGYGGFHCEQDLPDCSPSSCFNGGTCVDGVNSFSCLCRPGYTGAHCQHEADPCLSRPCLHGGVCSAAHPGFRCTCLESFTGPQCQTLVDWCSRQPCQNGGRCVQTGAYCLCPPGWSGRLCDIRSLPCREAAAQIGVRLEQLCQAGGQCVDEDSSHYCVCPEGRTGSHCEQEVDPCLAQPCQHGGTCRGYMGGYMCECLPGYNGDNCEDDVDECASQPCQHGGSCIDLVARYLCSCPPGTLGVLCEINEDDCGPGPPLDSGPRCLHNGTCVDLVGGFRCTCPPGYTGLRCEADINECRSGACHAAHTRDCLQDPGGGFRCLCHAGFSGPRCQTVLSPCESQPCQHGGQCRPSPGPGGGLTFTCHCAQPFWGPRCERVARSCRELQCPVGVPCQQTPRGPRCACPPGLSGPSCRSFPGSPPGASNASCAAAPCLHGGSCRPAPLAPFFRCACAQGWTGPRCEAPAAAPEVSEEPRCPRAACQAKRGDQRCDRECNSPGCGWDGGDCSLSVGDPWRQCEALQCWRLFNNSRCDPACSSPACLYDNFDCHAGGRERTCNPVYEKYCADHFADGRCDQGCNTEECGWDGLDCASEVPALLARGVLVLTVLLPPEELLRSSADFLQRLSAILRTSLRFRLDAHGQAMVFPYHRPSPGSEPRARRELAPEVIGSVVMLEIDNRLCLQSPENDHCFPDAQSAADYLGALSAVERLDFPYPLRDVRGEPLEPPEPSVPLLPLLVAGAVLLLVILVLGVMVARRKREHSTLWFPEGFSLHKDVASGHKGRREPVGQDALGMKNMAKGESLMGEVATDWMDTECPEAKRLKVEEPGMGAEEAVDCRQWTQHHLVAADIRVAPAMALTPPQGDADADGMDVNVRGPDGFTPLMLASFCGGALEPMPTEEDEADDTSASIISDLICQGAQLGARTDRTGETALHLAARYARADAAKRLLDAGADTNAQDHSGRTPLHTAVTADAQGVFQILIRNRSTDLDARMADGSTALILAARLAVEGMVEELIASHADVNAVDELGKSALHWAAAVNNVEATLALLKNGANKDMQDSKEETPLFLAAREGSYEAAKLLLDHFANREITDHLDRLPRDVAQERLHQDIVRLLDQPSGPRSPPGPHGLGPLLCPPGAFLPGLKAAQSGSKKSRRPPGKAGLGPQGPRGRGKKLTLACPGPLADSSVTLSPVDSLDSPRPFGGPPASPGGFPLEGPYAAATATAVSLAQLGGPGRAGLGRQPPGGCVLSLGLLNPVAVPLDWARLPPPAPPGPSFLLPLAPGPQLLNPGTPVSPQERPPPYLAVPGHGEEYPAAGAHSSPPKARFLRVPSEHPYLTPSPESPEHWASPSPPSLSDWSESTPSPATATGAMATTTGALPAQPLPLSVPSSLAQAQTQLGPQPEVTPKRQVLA
Follistatin-related protein 3 (Homo sapiens), sequence (O95633 whole entry, looked up): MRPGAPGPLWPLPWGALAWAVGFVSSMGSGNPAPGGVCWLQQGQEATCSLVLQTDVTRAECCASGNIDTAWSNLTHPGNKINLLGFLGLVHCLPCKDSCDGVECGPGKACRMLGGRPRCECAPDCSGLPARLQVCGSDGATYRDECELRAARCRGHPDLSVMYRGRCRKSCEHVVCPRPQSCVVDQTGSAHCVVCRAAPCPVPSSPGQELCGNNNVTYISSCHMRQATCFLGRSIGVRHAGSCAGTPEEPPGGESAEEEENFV
Fibroblast growth factor 10 (Homo sapiens), sequence (O15520 whole entry, looked up): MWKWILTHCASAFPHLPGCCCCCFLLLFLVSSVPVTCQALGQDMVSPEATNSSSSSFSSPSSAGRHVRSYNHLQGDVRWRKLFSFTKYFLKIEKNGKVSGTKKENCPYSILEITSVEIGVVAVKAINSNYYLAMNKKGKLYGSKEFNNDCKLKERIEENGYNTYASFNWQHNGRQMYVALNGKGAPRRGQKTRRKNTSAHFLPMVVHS
Epidermal growth factor receptor (Homo sapiens), sequence (P00533 whole entry, looked up): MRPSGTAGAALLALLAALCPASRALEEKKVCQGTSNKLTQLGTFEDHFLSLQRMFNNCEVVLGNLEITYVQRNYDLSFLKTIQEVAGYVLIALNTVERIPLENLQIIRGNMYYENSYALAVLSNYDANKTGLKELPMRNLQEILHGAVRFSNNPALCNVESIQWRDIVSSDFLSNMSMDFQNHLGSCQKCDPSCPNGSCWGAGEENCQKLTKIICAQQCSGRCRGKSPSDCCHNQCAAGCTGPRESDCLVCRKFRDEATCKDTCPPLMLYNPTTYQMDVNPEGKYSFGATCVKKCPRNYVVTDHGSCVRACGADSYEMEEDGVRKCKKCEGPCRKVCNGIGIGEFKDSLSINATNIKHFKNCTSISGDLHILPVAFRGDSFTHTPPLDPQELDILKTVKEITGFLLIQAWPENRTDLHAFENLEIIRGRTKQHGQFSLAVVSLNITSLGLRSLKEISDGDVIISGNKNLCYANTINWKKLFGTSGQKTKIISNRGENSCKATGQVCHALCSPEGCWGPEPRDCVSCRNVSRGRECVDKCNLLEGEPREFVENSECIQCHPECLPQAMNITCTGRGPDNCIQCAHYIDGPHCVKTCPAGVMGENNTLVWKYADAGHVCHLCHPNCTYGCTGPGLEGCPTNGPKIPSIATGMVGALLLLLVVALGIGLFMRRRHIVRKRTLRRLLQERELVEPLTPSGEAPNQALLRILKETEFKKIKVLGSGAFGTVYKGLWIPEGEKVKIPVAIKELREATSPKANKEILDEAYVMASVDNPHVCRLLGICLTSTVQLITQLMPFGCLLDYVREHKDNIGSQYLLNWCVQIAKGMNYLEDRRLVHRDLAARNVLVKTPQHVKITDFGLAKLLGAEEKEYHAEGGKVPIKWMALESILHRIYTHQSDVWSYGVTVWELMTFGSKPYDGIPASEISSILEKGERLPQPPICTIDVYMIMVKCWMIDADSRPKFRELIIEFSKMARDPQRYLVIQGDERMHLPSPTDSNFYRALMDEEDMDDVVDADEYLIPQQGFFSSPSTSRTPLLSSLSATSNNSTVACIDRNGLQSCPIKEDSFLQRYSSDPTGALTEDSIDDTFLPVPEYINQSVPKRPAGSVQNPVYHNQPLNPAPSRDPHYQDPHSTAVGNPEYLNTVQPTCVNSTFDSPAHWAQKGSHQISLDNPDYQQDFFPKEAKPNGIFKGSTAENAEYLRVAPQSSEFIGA

Regarding `C=C(/C(=C/C[C@@H](OC(C)=O)c1cccc(OCCO)c1)c1cc(C(=O)OC)ccc1OC)C(C)C`, the composite z-score in assay [1] is 1.07; in [5], 1.69; in assay [7] it was 0.0347; in assay [8], 0.575; in assay [9] it was 0.666; in assay [10] it was -0.0987. Besides, the composite z-score was 0.628 in assay [11]; 0.153 in assay [12]; -0.0171 in assay [13]; 0.855 in assay [15]; -0.298 in [16]; -0.122 in assay [17]. The composite z-score in assay [18] is 0.533; in assay [19] it was -0.35; in [20] it was 0.632. In addition, the z-score in assay [2] was -0.373 (inactive); in assay [3], 0.114 (inactive); in assay [4], -0.87 (inactive); in [6] it was 0.251 (inactive); in [14], -0.0584 (inactive).
In the case of `C=CCN1C(=O)[C@@]2(O[C@@H](CCn3cc([C@H](O)c4ccccc4)nn3)[C@H]([Si](C)(C)c3ccc(OC)cc3)[C@H]2C)c2cc(N3CCC3=O)ccc21`, the composite z-score in assay [1] is 0.467; in assay [5], 1.03; in [7], -0.11; in assay [8], 0.711; in assay [9], -0.681; in assay [10], -0.183. Moreover, the composite z-score is 1.43 in assay [11]; 0.0289 in assay [12]; 0.257 in assay [13]; 0.216 in [15]; -0.0371 in assay [16]; -0.0844 in [17]. The composite z-score was -0.296 in assay [18], -0.0607 in assay [19] and 0.289 in [20]. Besides, the z-score was 1.38 (inactive) in assay [2]; 0.95 (inactive) in assay [3]; 2.37 (inactive) in assay [4]; 0.456 (inactive) in [6]; -0.429 (inactive) in assay [14].
Regarding `COCCCNC(=O)[C@]1(CCS(=O)(=O)c2ccccc2)N=C(c2ccc(OCCCO)cc2)O[C@@H]1c1ccccc1N=[N+]=[N-]`, the composite z-score in assay [1] was 1.38; in assay [5], 2.93; in [7], 0.106; in [8], -0.122; in [9] it was 0.349; in [10], 0.287. Moreover, the composite z-score in assay [11] was 1.47; in assay [12], 1.1; in [13], 0.698; in assay [15], 1.16; in assay [16], 1.29; in assay [17], 0.151. The results for the composite z-score in [18], in [19] and in assay [20] were 0.735, -0.262 and 0.963, respectively. Further, the z-score in assay [2] is 0.371 (inactive); in [3], 0.61 (inactive); in assay [4], 3.42 (inactive); in assay [6], 0.464 (inactive); in assay [14] it was 0.409 (inactive).
Regarding `COC(=O)c1ccc([C@H](NC(=O)c2ccco2)[C@]2(C)C[C@H]2C2CCCCC2)cc1`, the composite z-score in [1] is -1.67; in [5], 1.45; in assay [7], -0.0986; in [8] it was -0.586; in assay [9], -0.436; in assay [10] it was -0.192. Also, the composite z-score in assay [11] is -1.05; in assay [12], 0.642; in [13], 1.06; in assay [15] it was -0.32; in assay [16] it was -1.22; in assay [17], -0.808. Moreover, the composite z-score was -1.03 in assay [18], -1.09 in assay [19] and 0.447 in [20]. The z-score in assay [2] is 0.0339 (inactive); in [3], 0.17 (inactive); in assay [4], 0.605 (inactive); in assay [6], -1.49 (inactive); in assay [14], 2.43 (inactive).
As to `CC(C)(C)N1CC=CC23O[C@@H]4C=CCCOC(=O)C4[C@H]2C(=O)N(CCO)[C@@H]3C1=O` (stereo not given in full), the composite z-score is 0.13 in assay [1]; -1.67 in assay [5]; -0.267 in assay [7]; -0.365 in assay [8]; -0.696 in [9]; -0.112 in assay [10]. For the same compound, the composite z-score is -1.04 in assay [11]; -0.106 in assay [12]; -0.254 in assay [13]; -0.385 in assay [15]; -0.649 in [16]; -0.306 in [17]. Also, the composite z-score in assay [18] is -0.959; in assay [19], -0.492; in assay [20], 0.0863. The z-score in assay [2] is -0.125 (inactive); in [3] it was -0.229 (inactive); in [4], -0.0913 (inactive); in [6], 0.976 (inactive); in assay [14] it was 0.288 (inactive).
